# Sa RN4220 lethal – growth inhibition of S. aureus RN4220, primary screen, OD600 | 16 h | inhibition, % (test concentration not listed) | 330,000 tested, 0.33% active; in the data active means inhibition above about 85%;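 further: plate controls were untreated cells for no effect and reference antibiotic for full effect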
# Mtb betalactam – beta-lactam sensitization of Mtb H37Rv, H37Rv; M. tuberculosis H37Rv growth with meropenem, percent inhibition; inhibition, % at 25 µM; AID 434955, 2010; 330,000 tested, 0.27% active; call rule not given here;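 further: growth measured after seven days incubation then overnight dye step; 0% = bacteria only wells and 100% = bacteria with antibiotic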
# BH1578 lux ind – inducers of Vibrio cholerae quorum light production without autoinducers, primary screen, BH1578 luxS cqsA deficient, single point; V. cholerae BH1578 lux reporter, luminescence, 6 h; activation, % at 18.7 µM; 350,000 tested, 0.16% active; in the data active means activation mostly above about 9.7%, no sharp cut-off; inconclusive means no clear call, values can overlap the other calls; inactive means mostly below about 3.7%
# Sa ugtP lethal – growth inhibition of ugtP-null S. aureus, primary screen, RN4220 ugtP deletion, OD600; growth inhibition, % (test concentration not listed); 330,000 tested, 0.54% active; 16 h; in the data active means growth inhibition above about 68%;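 further: plate controls were untreated wells for no effect and antibiotic for full effect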
# PfHsp40 rescue – rescue of yeast from PfHsp40 toxicity, primary screen, S. cerevisiae, ATP luminescence | S. cerevisiae expressing PfHsp40, growth rescue | growth rescue, % at 12.5 µM | 340,000 tested, 0.68% active; in the data active means growth rescue above about 28%, passing the limit was not always enough; inconclusive means no clear call, values can overlap the other calls;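 further: yeast W303a lacking pdr1 and pdr3 grown in galactose medium; growth measured after three days at 30 °C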
# An asterisk follows results filed as active; i = inactive; ? = inconclusive; . = not tested or not shown. Hits are enriched below; roughly 1.2% of the tested compounds scored in any of these assays.
SMILES,Sa RN4220 lethal,Mtb betalactam,BH1578 lux ind,Sa ugtP lethal,PfHsp40 rescue
CC(=O)[C@@]1(O)CCC2C3CC=C4CC(O)CC[C@]4(C)C3CC[C@@]21C (stereo partly specified),7.1,.,.,5.3,.
CCCCCCCOC(=O)C1=C(C)Nc2ncnn2C1c1cccs1 (stereo unspecified),1.2,1.5,-1.4,-30.3,1.7
Cc1onc(-c2c(Cl)cccc2Cl)c1C(=O)N/N=C(\N)COc1ccc(Cl)cc1,.,5.5,-0.3,.,599.0*
O=C(O)c1ccc2c(=O)n(-c3ccccc3F)c(=S)[nH]c2c1,7.7,3.8,1.6,4.2,-0.2
Cc1cc(C)c(C)c(OCCOCCN2CCOCC2)c1,3.8,3.6,i,5.9,-2.0
Cc1nc(SCc2ccc(OCCC(C)C)cc2)n[nH]1,17.4,14.1,i,3.8,300.9*
Cc1ccc(NC(=O)CSc2nnc(NC(=O)CN3CCOCC3)s2)cc1,0.6,8.6,-5.9,0.2,0.5
CC1(C)CC(=O)C2=C(C1)NC(=O)CC2c1ccc(F)cc1 (stereo unspecified),0.5,-0.6,30.2*,3.4,-0.9
Oc1cccc2ccc(/C=C/c3ccccc3Cl)nc12,83.0,98.0,-0.5,90.7*,0.4
COc1ccc(C)cc1NC(=O)c1nnn(Cc2cccc(C(F)(F)F)c2)c1N,-3.0,1.6,i,98.1*,0.6
COc1ccccc1-c1oc2ccccc2c1-c1ccc2cc[nH]c2c1,-18.3,13.9,i,62.0,4.1
CC[C@@H](C)[C@@H]1CN([C@@H](CN2CCC[C@H]2CN2C(N)=NC[C@@H]2Cc2ccccc2)C(C)C)C(=N)N1CCCC1CCCC1,.,100.1,4.5,.,1.7
NC(=NOC(=O)CCCN1C(=O)c2ccccc2C1=O)c1ccc(Br)cc1,2.1,.,.,1.8,.
O=c1ccsn1Cc1ccccc1,3.9,1.3,-0.5,87.8*,-0.4
CON/C=C(\C=Nc1ccc(Cl)cc1Cl)c1ncc(C(F)(F)F)cc1Cl,6.2,-0.2,-0.4,18.4,-0.7
CCN1/C(=C/c2ccc3cccc(C)c3[n+]2CC)Sc2ccccc21,99.6*,99.8,-0.6,99.6*,-0.7
O=C(c1cc2ccccc2oc1=O)N1CCOCC1,1.0,-2.7,0.4,-1.0,0.0
COc1ccc(Nc2ncc(C#N)c(N)n2)c(OC)c1,2.9,-3.3,i,4.6,66.2*
CCCS(=O)(=O)N1CCCC(C(=O)NCc2cccnc2)C1 (stereo unspecified),-14.7,-5.8,.,-5.1,-1.4
CC(C)(C)NS(=O)(=O)c1ccc(NC(=S)NC(=O)C2CCC2)cc1,.,?,-0.3,.,-0.8
CC(=O)OC1[C@@]2(C)OC2CC[C@]23OC2C(OC3=O)C2=C(C)C(=O)O[C@@]21O (stereo partly specified),4.7,.,.,-0.1,.
CCCCCCCn1ccc(=N)cc1,0.8,0.9,2.2,4.7,-0.5
CCc1nnc(NS(=O)(=O)c2ccc(NC(=S)NC(=O)c3cccnc3)cc2)s1,11.0,11.0,0.1,17.6,0.5
CCCCCCCCOC(=O)C1=C(C)Nc2nnnn2C1c1cccs1 (stereo unspecified),-0.9,1.2,i,49.0,76.1*
Cc1coc2c(C)c3oc(=O)cc(-c4ccccc4)c3cc12,2.4,12.4,i,-2.8,2.0
SMILES,Sa RN4220 lethal,Mtb betalactam,BH1578 lux ind,Sa ugtP lethal,PfHsp40 rescue
CN1C(=O)C2C(C3CC3)N3C(=O)CN(Cc4ccccn4)C(=O)[C@@]3(Cc3ccccc3)C2C1=O (stereo partly specified),2.5,.,.,-0.7,.
COCCN(C(=O)CSc1nncn1-c1ccccc1)c1c(N)n(Cc2ccccc2)c(=O)[nH]c1=O,-1.8,-4.1,i,5.2,-1.4
O=C(NCc1nc2ccccc2[nH]1)C1=CC(c2ccc(Br)cc2)CC(OCc2ccc(CO)cc2)O1 (stereo unspecified),4.5,.,.,16.0,.
CCOc1cccc(/C=C/c2ccc3cccc(O)c3n2)c1O,8.2,99.5,-0.4,1.6,1.9
Cc1ccc(Nc2ccc3nonc3c2[N+](=O)[O-])cc1,8.2,5.7,-0.2,-1.7,0.2
CCCCCCCCCn1ccc(=N)cc1,-1.3,-14.3,-1.0,100.1*,0.8
CCOc1ccc(NS(=O)(=O)c2ccc(NC(=S)NC(=O)CC(C)C)cc2)cc1,-0.4,76.0,i,87.0*,10.2
COc1ccc(C(C)(C)C)cc1NC(=O)COC(=O)c1ccc([N+](=O)[O-])o1,9.1,95.8,i,17.8,531.6*
CC1(C)N=C2C(=NO)CCCC2=[N+]1[O-],5.9,.,.,-5.6,.
O=[N+]([O-])c1ccc(N=Nc2c(Cl)cc(O)cc2Cl)cc1,100.2*,98.9,i,98.6*,175.4*
Cc1c(Cl)cccc1NS(=O)(=O)c1ccc2c(c1)C1C=CCC1C(c1ccc(C(=O)O)cc1)N2 (stereo unspecified),41.8,1.4,-0.1,37.2,34.8*
C=CCC(CC(=O)NCCO)C(=O)NCC(OC(=O)C(CC=C)Cc1ccc(F)cc1)c1ccccc1 (stereo unspecified),11.4,.,.,1.4,.
O=C(Nc1ccc2ccccc2c1)C1CC1C(NP(=O)(c1ccccc1)c1ccccc1)c1ccccc1 (stereo unspecified),-2.6,.,.,8.7,.
CCN1C(=O)C2C(c3ccc(-c4cccc(Cl)c4)cc3)N3CCCC[C@@]3(C(=O)OC)C2C1=O (stereo partly specified),3.6,.,.,-0.8,.
CC1=C(C(=O)OCc2ccc([N+](=O)[O-])cc2)N2C(=O)C(NC(=O)Cc3ccccc3)C2SC1 (stereo unspecified),2.2,-1.8,-0.1,0.2,-1.1
O=C(CCC1CCCC1)c1c(O)c2ccccc2oc1=O,100.1*,99.5,-0.3,99.5*,0.7
CCCCC(=O)NC(=S)NNC(=O)CCc1ccccc1,-7.1,0.6,i,18.7,336.6*
CNC(C)c1cc(OC)ccc1OC (stereo unspecified),4.3,4.4,-0.7,7.0,45.4*
COCCNC(=S)N1CCC(C(=O)c2ccc(Cl)cc2)CC1,.,.,0.8,.,.
CCN1C(=Cc2ccc3ccccc3[n+]2CC)Sc2cc(C)ccc21,100.8*,.,.,100.2*,.
C=CCN(C(CC(C)C)C(=O)OC)S(=O)(=O)N(CC=C)C(CC(C)C)C(=O)OC (stereo unspecified),5.7,.,.,-24.1,.
COc1cccc(/C=N/NC(=O)c2nc(-c3ccccc3)cc(-c3ccccc3)n2)c1O,.,2.1,-5.1,.,253.5*
Cc1c(C(=O)NCCSCc2c(F)cccc2Cl)cnn1-c1ccc(Cl)cc1,.,61.8,0.3,.,132.4*
O=C(O)CCN1C(=O)/C(=C\c2ccc(-c3nc4ccccc4s3)o2)SC1=S,108.6*,16.1,i,100.6*,-0.7
COc1ccc(NC(=O)CN(C)C(=O)c2cccc(S(=O)(=O)N3CCN(Cc4ccccc4)CC3)c2)cc1,0.4,-8.7,i,8.0,-2.4
CSC(=C[N+](=O)[O-])Nc1ccc(C)cc1,4.8,.,.,-6.1,.
O=C(Nc1ccccc1)c1ccccc1NS(=O)(=O)c1ccc(Cl)s1,86.8*,4.4,-0.2,91.8*,0.9
Cc1ccc(C(=O)CC(=O)c2cccc(F)c2)c(O)c1,88.2*,98.3,9.1,94.2*,395.9*
C=CCC[C@H](Cc1ccc(F)cc1)C(=O)OC[C@H](Cc1c[nH]c2ccccc12)NC(=O)[C@@H](CC=C)CC(=O)NCCO,.,4.0,-0.7,.,46.7*
